High-throughput results from PubChem BioAssay.
Sampled rows, rich in hits. Any-hit rate of the full collection: about 1.4%.
A3G deaminase: inhibitors of human APOBEC3G DNA deaminase; AID 493012; inhibition, % at 20 µM; Q9HC16; recombinant A3G, ssDNA deamination FAM/TAMRA fluorescence; 330,000 tested, 0.28% active;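 active = inhibition of at least 40% at 20 µM, with no more than 30% in the related APOBEC3A deaminase screen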;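 note: plate controls were DMSO wells with A3G for no effect and wells lacking A3G enzyme for full effect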
A3A deaminase: blocks human APOBEC3A ssDNA deamination. P31941. recombinant A3A, FAM/TAMRA ssDNA deamination fluorescence. inhibition, % at 20 µM. 330,000 tested, 0.41% active. AID 493011;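 active = at least 40% inhibition at 20 µM here, with at most 30% in a related deaminase screen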;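 note: plate controls were A3A with DMSO for no effect and wells lacking A3A enzyme for full effect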
VLA-4 inh: inhibition in a human VLA-4 binding assay; P13612; VLA-4 expressing cells, ligand binding flow cytometry; inhibition, % (about 7 µM as worked out from the volumes in the protocol); 330,000 tested, 0.2% active; in the data active = inhibition above about 50%
GRK2 inh: human GRK2 inhibition via aptamer displacement; bead flow cytometry, FAM-aptamer displacement from GRK2; inhibition of aptamer binding, % at 10 µM; 330,000 tested, 0.59% active; AID 488847;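 active = inhibition of aptamer binding above 40%, roughly 3 SD of noise, on plates passing a quality check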;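 note: median bead fluorescence of bound FAM aptamer so fluorescent compounds give negative values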
Target sequence (P25098 whole entry, looked up): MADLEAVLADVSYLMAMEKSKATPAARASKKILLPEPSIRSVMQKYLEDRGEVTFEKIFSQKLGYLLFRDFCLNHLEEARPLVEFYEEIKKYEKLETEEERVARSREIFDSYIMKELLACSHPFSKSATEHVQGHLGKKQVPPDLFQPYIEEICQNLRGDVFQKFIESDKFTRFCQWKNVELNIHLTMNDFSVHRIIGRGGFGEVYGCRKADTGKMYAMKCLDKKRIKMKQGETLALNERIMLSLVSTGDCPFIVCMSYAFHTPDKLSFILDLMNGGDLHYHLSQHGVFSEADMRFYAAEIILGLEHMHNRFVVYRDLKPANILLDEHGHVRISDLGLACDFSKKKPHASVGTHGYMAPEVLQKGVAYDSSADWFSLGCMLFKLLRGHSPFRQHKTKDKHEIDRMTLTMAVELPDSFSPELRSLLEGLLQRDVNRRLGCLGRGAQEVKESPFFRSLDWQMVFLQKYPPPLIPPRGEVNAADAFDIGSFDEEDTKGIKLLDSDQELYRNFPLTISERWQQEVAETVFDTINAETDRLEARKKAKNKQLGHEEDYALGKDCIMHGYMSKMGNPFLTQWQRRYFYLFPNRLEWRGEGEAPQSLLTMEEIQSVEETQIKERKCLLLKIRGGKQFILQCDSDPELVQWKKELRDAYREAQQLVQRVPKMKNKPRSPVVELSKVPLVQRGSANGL
GRK2 inh confirm: confirmation of human GRK2 inhibitors displacing RNA aptamer | shares compounds with GRK2 inh | bead-bound GRK2, FAM-aptamer displacement, flow cytometry | aptamer displacement, % at 10 µM | 2,000 tested, 4% active | AID 504451;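 active = aptamer displacement above 40%, near three times the noise of non-fluorescent compounds, on plates passing quality checks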;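 note: negative values mostly reflect intrinsic compound fluorescence rather than true enhancement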
Aptamer quench 1: counter-screen for GRK2 aptamer inhibitors: fluorescent aptamer quenchers; shares compounds with GRK2 inh; Fluorescent RNA aptamer beads, quenching, flow cytometry; stronger effect = higher value; fluorescence change (kMESF span), kMESF (no concentration beside the values); 110 tested, under 10 active; AID 504521;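 active = compounds whose bead fluorescence drops by more than 37 kMESF across the dose range, marking them as dye quenchers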
Aptamer quench SP: quenches fluorescent RNA aptamer, GRK2 hit artifact | shares compounds with GRK2 inh | Carboxyfluorescein RNA aptamer on beads, flow cytometry quenching; stronger effect = lower value | fluorescence response (% of DMSO), % at 10 µM | 2,000 tested, under 10 active;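 active = compounds that quench the bead-bound fluorescent RNA probe, cutting fluorescence to under half of the solvent control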;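 note: counterscreen run without GRK2 so only probe quenching by compound is measured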
* hit, by the source's call; . = not tested or not shown.

SMILES	A3G deaminase	A3A deaminase	VLA-4 inh	GRK2 inh	GRK2 inh confirm	Aptamer quench SP	others
OC[C@@H](O)[C@H](O)C(/C=N/Nc1ccccc1)=N\Nc1ccccc1	3.2	-2.1	14.4	40.0	0.3	96.2
Cc1cccc2nc(CSc3ccc(Cl)cc3)cn12	-3.6	-6.1	9.4	0.0	.	.
CC(=O)N(CCc1ccccc1C)Cc1cc2cc(C)ccc2[nH]c1=O	-4.3	-5.1	-2.4	2.0	.	.
C=CCOc1ccc(C(=O)Nc2ccc(OCC)cc2)cc1	-5.0	-2.7	17.4	3.0	.	.
COc1cc(O)c2c(c1)OC(c1ccc(O)cc1)CC2=O (stereo not drawn)	-6.8	-0.9	1.4	0.0	.	.
Cc1ccccc1Cn1nc(C)c(NC(=O)c2nc3n(n2)C(C(F)F)CC(C)N3)c1C (stereo not drawn)	-2.4	-5.5	-6.6	1.0	.	.
CNC(=O)c1[nH]cnc1C(=O)Nc1cccc(Cl)c1	-4.3	2.3	14.9	91.0*	93.3*	98.1	Aptamer quench 1=4
CCOc1ccc(C(=O)N2CCN(C(=O)c3ccco3)CC2)cc1OCC	-3.3	-0.2	11.2	0.0	.	.
COc1ccc(CNC(=O)C(C)N(Cc2ccco2)C(=O)c2snc(C(N)=O)c2N)cc1 (stereo not drawn)	-1.4	-0.2	-10.5	0.0	.	.
CC1CCCC(NCC(O)COC(c2ccc(F)cc2)c2ccc(F)cc2)C1C (stereo not drawn)	-0.7	-2.5	29.9	0.0	-4.6	102.2
COc1ccccc1CCNS(=O)(=O)c1ccc(C(=O)O)n1C	-9.4	-1.2	-4.8	3.0	.	.
CCCS(=O)(=O)N1CCN(Cc2ccc(OCc3ccccc3)c(OC)c2)CC1	-4.6	-2.6	6.3	0.0	.	.
Cc1c(NC(=O)c2ccc(C(=O)Nc3c(C)n(C)n(-c4ccccc4)c3=O)cc2)c(=O)n(-c2ccccc2)n1C	-4.1	-6.4	1.9	0.0	.	.
COc1ccc(OCC(=O)NC(=S)N2CCCc3ccccc32)cc1	19.9	1.0	28.2	0.0	.	.
CCOC(=O)CNC(=O)c1sc(NC(=O)c2cccc(F)c2)nc1C	-3.0	-1.9	6.2	0.0	.	.
Cc1cccc(S(=O)(=O)NCCc2ccccc2)c1	-1.7	2.1	-5.6	1.0	.	.
O=C(NNC(=O)c1cc(OCC(F)(F)F)ccc1OCC(F)(F)F)c1ccc(Cl)c(Cl)c1	-3.6	-2.5	12.8	0.0	.	.
CCOC(=O)c1c[nH]c2c(C(F)(F)F)cccc2c1=O	-4.6	-2.3	-0.9	0.0	.	.
CCCCC(=O)Nc1ccc(C(=O)NNC(=S)NC(=O)c2cccs2)cc1	2.9	-1.3	14.8	0.0	.	.
COC(=O)c1ccc(CSc2nc3ccccc3s2)o1	-4.4	-5.6	17.9	0.0	.	.
CC(C)(C)c1ccc(C(=O)N2CCNCC2)cc1	-5.6	-3.5	2.8	65.0*	2.7	103.1
Cc1ccc(C)c(S(=O)(=O)N2CCCC2CNC(=O)c2ccc([N+](=O)[O-])cc2)c1 (stereo not drawn)	-7.4	-0.3	-3.3	0.0	.	.
COC(=O)c1ccc(NC(=O)COC(=O)CCC2CCCC2)cc1	3.5	0.7	-0.5	3.0	.	.
NC(=O)CSc1nnc(CSc2ncccn2)n1-c1ccccc1	0.4	0.5	6.3	0.0	.	.
Cc1ccc(C)c(N2C(=N)S/C(=C\c3ccc(-c4ccccc4C(=O)O)o3)C2=O)c1	.	.	-3.2	0.0	.	.
SMILES	A3G deaminase	A3A deaminase	VLA-4 inh	GRK2 inh	GRK2 inh confirm	Aptamer quench SP	others
CC1(C)OC(=O)C(=Cc2ccc(-c3ccc(Cl)c(C(=O)O)c3)o2)C(=O)O1	43.1	61.0	1.5	24.0	.	.
CC(C)[C@H](NS(=O)(=O)c1cccc(Cl)c1)C(=O)OCC(=O)NC(=O)CN1CCCC1=O	0.5	10.8	-2.4	45.0*	38.7	99.9
CCCOc1ccccc1N1C(=O)CC(N(O)c2ccccc2)C1=O (stereo not drawn)	0.6	0.8	4.9	49.0*	1.3	124.5
CC1CCN(C(=O)COC(=O)C(C)N2C(=O)c3ccccc3C2=O)CC1 (stereo not drawn)	4.5	-3.9	14.7	2.0	.	.
Cc1ccccc1NC(=O)CSc1nc2c(c(=O)n(C)c(=O)n2C)n1C	-8.3	-0.4	-0.8	0.0	.	.
c1ccc(-c2cccc(-c3ccccc3)n2)cc1	-7.2	1.1	4.3	3.0	.	.
Cc1cc([N+](=O)[O-])cnc1N1CCOCC1	-5.7	-1.1	-1.1	88.0*	1.4	115.5
CCCN(C(=O)c1cn(C)c(=O)c2ccccc12)c1ccccc1C	-3.1	0.0	16.4	0.0	-2.6	95.6
CC(C)(C)OC(=O)[C@H](Cc1ccccc1)NC(=O)c1[nH]cnc1C(=O)Nc1cccc(Cl)c1	-2.6	0.8	-22.8	0.0	-1.7	97.6
CCOC(=O)CNC(=O)c1sc(NC(=O)c2ccccc2F)nc1C	-4.8	0.2	14.8	59.0*	0.9	113.2
C/C=C/C(=O)Nc1cccc(C2=NOC3(C2)C[C@@H](C(N)=O)N(C(=O)c2cc([N+](=O)[O-])cc([N+](=O)[O-])c2C)C3)c1 (stereo partly drawn)	0.1	-0.1	0.1	3.0	.	.
O=C(CCCCCN1C(=O)[C@@H]2Cc3ccccc3CN2C1=O)Nc1ccccc1F	8.0	1.9	3.9	3.0	-0.9	96.3
CCCOc1ccccc1/C=C(\C#N)C(=O)Nc1cccnc1	2.2	-2.0	12.4	1.0	.	.
O=C(NCc1ccccc1)C(=O)NCC1OCCN1S(=O)(=O)c1cccs1 (stereo not drawn)	-1.0	3.0	7.2	1.0	.	.
O=[N+]([O-])c1cc2c(cc1/C=N/n1c(-c3ccccn3)n[nH]c1=S)OCO2	.	.	8.6	0.0	.	.
Cc1cc(C(=O)COC(=O)CCC(=O)c2ccc3c(c2)OCCO3)c(C)n1Cc1ccco1	4.2	5.0	-23.4	7.0	.	.
Cc1sc(NC(=O)CSc2nnnn2C(C)C)c(C#N)c1C	-7.8	-3.8	0.3	3.0	.	.
C[C@H](NC(=O)c1[nH]cnc1C(=O)Nc1cccc(Cl)c1)c1ccccc1	-11.5	-2.2	1.3	1.0	1.6	103.9
CCn1c(SCC(=O)Nc2nc(C)c(C)s2)nnc1-c1cccs1	-2.0	0.8	-13.0	0.0	.	.
CCc1sc(C(=O)Nc2nccs2)cc1C	-6.0	-0.6	4.3	30.0	-0.2	96.8
Cc1cc(C)n(/N=C/c2ccccc2)c(=O)c1C#N	-3.2	-4.2	18.0	1.0	.	.
